Assay results taken from PMC7862700, “An all-to-all approach to the identification of sequence-specific readers for epigenetic DNA modifications on cytosine”.

Key:
Assay in all cases: DAPPL (digital affinity profiling via proximity ligation, sequencing); 10 mM Tris-HCl pH 7.5, 50 mM NaCl, 1 mM DTT, 4% glycerol, room temperature, 30 min; GST-TFs on glutathione beads, 16-mer random dsDNA library, 0.1% formaldehyde crosslink after washing; high values mean tight binding
Conditions in all cases: protein: recombinant; tags: N-terminal GST; dsDNA, one strand shown
[1] = biological target: T1, FLI1 (Homo sapiens, UniProt Q01543 1-452)
T1 sequence: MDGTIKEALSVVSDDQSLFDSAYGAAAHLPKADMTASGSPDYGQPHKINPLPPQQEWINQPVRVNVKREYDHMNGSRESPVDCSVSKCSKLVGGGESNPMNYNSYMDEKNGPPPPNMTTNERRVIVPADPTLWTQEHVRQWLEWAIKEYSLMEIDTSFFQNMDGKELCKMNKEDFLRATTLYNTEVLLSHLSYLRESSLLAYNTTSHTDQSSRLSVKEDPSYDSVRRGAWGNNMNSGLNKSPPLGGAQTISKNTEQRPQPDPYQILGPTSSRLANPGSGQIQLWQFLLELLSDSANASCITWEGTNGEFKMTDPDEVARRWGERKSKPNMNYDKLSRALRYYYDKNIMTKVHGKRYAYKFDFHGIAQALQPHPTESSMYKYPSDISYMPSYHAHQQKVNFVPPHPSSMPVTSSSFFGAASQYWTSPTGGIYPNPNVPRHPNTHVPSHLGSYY
Outline: (§1)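 After expression in yeast as GST fusions, human transcription factors were bound to glutathione beads, DNA-barcoded and mixed with a tag-only sample. The pools were incubated with 200 nmole of a 16-mer random double-stranded DNA library in Tris/NaCl/DTT/glycerol buffer (30 min, room temperature), washed and crosslinked with 0.1% formaldehyde. Proximity ligation with BsaI/T4 ligase ran for 1 h at 37 °C, before PCR amplification and sequencing on an Illumina NextSeq500. Binding signal is a hexamer's read frequency for a factor divided by its frequency for the tag-only sample.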

[2] = biological target: T2, ELK1 (Homo sapiens, UniProt P19419 1-428)
T2 sequence: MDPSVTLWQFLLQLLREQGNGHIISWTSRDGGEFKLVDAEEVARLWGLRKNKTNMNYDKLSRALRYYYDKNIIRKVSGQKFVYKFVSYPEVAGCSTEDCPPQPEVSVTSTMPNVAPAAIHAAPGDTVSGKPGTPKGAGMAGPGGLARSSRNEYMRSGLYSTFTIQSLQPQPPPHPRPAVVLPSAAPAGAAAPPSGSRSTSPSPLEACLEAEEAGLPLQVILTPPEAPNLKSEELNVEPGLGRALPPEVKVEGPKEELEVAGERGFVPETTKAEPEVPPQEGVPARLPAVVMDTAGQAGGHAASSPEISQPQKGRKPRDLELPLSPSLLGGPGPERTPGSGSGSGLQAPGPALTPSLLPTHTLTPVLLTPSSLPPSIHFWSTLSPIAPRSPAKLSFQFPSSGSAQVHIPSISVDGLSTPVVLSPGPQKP
Outline: as §1

[3] = biological target: T3, GABPA (Homo sapiens, UniProt Q06546 1-454)
T3 sequence: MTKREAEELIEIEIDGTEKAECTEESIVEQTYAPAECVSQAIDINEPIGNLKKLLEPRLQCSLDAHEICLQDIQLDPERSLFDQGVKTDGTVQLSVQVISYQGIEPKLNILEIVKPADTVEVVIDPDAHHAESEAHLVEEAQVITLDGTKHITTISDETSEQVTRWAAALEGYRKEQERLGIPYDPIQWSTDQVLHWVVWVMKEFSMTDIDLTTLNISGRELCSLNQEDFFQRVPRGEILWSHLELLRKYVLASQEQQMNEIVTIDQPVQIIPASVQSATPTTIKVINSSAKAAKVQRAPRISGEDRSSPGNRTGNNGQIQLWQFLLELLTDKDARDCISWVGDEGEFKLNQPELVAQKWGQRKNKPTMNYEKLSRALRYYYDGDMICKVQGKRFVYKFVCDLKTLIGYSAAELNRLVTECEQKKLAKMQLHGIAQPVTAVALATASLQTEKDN
Outline: as §1

[4] = biological target: T4, ERG (Homo sapiens, UniProt P11308 1-479)
T4 sequence: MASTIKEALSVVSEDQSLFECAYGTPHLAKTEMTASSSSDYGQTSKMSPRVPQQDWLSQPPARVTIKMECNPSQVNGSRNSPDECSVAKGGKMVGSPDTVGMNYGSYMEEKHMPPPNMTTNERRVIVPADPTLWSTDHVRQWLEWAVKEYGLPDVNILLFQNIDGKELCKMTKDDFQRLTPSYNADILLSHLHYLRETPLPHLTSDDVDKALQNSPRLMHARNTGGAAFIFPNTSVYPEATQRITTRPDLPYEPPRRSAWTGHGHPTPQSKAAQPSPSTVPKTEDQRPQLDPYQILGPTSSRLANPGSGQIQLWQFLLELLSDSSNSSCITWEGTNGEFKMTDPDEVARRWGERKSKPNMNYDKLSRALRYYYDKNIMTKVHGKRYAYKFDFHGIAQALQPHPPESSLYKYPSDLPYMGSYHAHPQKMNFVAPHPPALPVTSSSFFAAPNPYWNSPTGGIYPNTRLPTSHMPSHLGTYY
Outline: as §1

[5] = biological target: ELF1 (Homo sapiens, UniProt P32519 1-619)
Sequence of ELF1 (P32519 whole entry): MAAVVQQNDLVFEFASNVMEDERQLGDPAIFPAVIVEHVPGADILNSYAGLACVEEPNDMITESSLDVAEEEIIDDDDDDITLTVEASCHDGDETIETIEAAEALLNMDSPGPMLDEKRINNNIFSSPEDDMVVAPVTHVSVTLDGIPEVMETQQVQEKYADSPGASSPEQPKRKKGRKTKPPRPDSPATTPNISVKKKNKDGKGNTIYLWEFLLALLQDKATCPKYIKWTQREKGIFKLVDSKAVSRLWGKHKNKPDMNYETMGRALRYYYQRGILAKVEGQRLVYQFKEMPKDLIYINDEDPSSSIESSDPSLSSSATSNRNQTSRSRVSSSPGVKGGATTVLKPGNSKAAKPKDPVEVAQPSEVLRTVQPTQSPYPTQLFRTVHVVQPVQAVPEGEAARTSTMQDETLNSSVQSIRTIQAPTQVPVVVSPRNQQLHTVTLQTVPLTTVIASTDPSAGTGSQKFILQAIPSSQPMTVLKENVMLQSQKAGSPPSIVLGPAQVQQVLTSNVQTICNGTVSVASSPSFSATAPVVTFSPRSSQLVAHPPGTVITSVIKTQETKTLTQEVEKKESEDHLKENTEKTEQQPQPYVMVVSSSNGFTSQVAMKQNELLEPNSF
Outline: as §1

[6] = biological target: T5, EHF (Homo sapiens, UniProt Q9NZC4 1-300)
T5 sequence: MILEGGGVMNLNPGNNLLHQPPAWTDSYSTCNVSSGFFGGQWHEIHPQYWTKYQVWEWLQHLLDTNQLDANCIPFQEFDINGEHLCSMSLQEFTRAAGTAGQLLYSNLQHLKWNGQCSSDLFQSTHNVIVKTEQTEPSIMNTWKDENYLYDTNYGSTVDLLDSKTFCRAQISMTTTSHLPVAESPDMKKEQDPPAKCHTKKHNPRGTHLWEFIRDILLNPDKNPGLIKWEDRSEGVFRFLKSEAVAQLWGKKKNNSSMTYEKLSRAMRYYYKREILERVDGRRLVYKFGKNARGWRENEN
Outline: as §1

[7] = biological target: SPI1 (Homo sapiens, UniProt P17947 1-270)
Outline: as §1

[8] = biological target: SPIB (Homo sapiens, UniProt Q01892 1-262)
Sequence of SPIB (Q01892 whole entry): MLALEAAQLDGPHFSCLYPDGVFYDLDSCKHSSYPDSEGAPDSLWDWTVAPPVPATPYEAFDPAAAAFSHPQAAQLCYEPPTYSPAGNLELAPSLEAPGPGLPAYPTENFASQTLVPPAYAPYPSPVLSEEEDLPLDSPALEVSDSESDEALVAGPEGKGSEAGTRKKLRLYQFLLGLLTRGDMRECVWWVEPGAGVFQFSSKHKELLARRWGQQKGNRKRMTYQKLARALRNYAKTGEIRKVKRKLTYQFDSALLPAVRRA
Outline: as §1

[9] = biological target: T6, ELK3 (Homo sapiens, UniProt P41970 1-407)
T6 sequence: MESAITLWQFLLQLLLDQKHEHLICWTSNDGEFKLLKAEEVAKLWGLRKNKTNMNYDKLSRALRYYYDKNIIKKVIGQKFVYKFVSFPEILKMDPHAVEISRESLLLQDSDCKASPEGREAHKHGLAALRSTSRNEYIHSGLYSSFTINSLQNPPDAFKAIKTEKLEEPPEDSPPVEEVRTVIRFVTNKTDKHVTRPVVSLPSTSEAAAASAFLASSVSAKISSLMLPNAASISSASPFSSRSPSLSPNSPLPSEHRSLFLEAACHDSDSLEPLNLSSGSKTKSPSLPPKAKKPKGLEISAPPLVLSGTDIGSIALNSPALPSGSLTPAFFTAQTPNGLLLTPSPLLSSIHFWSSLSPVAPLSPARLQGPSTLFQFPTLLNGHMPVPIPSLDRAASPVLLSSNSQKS
Outline: as §1

[10] = biological target: T7, FEV (Homo sapiens, UniProt Q99581 1-238)
T7 sequence: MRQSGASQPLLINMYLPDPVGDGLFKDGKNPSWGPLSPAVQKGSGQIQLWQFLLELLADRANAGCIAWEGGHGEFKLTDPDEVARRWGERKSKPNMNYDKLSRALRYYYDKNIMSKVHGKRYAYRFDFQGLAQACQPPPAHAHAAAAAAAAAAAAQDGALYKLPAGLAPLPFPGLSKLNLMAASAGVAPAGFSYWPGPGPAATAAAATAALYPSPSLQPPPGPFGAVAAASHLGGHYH
Outline: as §1

[11] = biological target: ETV5 (Homo sapiens, UniProt P41161 1-510)
Sequence of ETV5 (P41161 whole entry): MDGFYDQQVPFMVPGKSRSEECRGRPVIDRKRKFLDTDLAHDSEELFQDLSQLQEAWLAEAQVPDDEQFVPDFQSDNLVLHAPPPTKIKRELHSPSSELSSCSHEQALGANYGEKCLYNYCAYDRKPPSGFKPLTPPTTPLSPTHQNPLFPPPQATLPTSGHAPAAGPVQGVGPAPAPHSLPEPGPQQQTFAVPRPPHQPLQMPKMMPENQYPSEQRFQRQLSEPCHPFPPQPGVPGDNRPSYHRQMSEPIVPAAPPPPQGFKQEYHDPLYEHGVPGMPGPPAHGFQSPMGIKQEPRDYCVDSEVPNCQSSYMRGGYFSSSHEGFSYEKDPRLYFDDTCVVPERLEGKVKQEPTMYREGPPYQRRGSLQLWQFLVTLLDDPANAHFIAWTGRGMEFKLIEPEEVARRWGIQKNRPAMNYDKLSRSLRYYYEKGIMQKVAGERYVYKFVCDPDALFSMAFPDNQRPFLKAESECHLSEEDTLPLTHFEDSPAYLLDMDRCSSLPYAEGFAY
Outline: as §1

[12] = biological target: T8, SPIC (Homo sapiens, UniProt Q8N5J4 1-248)
T8 sequence: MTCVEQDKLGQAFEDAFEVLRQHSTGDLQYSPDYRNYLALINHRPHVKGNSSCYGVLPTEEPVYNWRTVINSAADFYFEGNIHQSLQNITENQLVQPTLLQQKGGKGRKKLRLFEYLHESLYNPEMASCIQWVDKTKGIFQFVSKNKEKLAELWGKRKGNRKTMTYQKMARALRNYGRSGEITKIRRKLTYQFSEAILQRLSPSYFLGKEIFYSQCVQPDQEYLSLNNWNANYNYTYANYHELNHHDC
Outline: as §1

[13] = biological target: ELF4 (Homo sapiens, UniProt Q99607 1-663)
Sequence of ELF4 (Q99607 whole entry): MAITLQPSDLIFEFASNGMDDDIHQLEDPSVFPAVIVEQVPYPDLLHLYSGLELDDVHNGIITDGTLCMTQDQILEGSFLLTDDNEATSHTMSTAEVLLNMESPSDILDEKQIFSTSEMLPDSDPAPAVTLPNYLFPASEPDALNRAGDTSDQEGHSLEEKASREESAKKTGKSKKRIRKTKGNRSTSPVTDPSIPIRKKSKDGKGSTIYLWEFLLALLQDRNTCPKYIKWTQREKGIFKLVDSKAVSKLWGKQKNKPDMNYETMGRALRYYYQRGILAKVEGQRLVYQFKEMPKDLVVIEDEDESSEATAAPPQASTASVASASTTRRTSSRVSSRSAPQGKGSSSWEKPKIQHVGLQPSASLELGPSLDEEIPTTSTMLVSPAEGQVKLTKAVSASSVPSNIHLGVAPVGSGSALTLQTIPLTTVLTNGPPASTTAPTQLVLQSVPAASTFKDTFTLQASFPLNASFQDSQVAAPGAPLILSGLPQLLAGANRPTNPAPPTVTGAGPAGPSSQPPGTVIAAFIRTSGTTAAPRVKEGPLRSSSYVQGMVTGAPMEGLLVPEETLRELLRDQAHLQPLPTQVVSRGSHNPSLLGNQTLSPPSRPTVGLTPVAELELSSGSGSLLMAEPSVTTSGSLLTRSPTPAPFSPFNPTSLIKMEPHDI
Outline: as §1

[14] = biological target: ETV1 (Homo sapiens, UniProt P50549 1-477)
Sequence of ETV1 (P50549 whole entry): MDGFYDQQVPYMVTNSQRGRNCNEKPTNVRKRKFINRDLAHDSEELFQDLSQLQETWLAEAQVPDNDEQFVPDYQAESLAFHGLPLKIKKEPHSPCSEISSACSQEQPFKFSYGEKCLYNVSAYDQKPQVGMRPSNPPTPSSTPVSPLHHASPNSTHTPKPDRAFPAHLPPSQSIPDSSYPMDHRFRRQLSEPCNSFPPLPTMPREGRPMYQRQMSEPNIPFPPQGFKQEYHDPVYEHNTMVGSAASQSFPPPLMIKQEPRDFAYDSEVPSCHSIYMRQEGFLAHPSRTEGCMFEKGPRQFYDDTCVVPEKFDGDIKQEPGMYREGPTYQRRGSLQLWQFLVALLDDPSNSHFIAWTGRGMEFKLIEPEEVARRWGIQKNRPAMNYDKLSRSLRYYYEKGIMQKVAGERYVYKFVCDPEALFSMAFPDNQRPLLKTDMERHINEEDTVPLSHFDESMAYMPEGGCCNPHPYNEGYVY
Outline: as §1

[15] = biological target: T9, ERF (Homo sapiens, UniProt P50548 1-548)
T9 sequence: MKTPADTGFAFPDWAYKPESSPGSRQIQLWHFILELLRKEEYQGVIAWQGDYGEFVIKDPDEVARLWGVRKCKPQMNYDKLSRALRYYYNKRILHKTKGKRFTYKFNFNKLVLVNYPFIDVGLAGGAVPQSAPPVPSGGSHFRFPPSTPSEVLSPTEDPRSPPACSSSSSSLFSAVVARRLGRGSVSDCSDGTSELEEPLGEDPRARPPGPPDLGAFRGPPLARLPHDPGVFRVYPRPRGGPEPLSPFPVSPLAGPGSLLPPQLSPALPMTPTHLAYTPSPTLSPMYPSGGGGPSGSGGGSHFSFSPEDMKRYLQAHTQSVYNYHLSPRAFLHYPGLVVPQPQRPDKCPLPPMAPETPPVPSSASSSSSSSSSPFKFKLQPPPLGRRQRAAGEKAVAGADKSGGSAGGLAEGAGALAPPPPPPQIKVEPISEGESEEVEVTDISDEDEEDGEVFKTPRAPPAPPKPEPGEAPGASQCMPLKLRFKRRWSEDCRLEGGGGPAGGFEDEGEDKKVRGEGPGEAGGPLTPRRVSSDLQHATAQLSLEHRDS
Outline: as §1

[16] = biological target: T10, ETV3L (Homo sapiens, UniProt Q6ZN32 1-361)
T10 sequence: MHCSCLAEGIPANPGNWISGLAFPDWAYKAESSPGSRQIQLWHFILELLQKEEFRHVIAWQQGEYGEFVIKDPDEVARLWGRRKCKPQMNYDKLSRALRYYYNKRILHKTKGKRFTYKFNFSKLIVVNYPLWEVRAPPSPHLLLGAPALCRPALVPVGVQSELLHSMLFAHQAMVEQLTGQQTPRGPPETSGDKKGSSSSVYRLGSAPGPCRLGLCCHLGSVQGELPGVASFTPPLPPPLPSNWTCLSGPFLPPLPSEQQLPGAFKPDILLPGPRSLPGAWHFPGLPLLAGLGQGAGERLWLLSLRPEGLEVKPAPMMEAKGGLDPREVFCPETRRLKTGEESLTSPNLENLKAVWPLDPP
Outline: as §1

[17] = biological target: T11, ETS2 (Homo sapiens, UniProt P15036 1-469)
T11 sequence: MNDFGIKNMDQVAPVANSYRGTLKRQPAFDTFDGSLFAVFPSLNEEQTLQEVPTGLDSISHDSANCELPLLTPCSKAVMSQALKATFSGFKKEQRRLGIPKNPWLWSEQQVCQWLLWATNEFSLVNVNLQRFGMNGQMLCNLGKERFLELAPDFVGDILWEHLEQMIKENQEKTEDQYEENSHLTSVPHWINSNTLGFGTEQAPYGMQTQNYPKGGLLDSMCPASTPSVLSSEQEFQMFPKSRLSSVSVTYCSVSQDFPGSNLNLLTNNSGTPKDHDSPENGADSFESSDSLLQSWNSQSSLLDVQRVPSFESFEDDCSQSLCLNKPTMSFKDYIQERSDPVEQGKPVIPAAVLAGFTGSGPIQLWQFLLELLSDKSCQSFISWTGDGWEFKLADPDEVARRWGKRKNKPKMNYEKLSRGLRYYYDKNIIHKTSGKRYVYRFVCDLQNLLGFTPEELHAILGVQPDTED
Outline: as §1

[18] = biological target: T12, SPDEF (Homo sapiens, UniProt O95238 1-335)
T12 sequence: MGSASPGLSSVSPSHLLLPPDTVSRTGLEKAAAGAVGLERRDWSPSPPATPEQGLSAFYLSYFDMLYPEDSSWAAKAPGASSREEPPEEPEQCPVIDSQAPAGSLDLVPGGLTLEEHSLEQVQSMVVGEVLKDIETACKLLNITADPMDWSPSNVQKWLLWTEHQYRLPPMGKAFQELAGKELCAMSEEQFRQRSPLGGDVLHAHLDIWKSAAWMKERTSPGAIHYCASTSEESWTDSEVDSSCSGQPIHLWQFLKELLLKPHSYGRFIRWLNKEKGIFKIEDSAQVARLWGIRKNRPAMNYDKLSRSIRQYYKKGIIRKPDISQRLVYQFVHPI
Outline: as §1

[19] = biological target: T13, ETV3 (Homo sapiens, UniProt P41162-2 1-143)
T13 sequence: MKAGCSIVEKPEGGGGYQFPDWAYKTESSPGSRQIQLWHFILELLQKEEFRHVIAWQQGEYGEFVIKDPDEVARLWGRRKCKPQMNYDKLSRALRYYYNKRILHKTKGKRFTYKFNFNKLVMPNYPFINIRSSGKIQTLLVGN
Outline: as §1

[20] = biological target: ETV6 (Homo sapiens, UniProt P41212 1-452)
Sequence of ETV6 (P41212 whole entry): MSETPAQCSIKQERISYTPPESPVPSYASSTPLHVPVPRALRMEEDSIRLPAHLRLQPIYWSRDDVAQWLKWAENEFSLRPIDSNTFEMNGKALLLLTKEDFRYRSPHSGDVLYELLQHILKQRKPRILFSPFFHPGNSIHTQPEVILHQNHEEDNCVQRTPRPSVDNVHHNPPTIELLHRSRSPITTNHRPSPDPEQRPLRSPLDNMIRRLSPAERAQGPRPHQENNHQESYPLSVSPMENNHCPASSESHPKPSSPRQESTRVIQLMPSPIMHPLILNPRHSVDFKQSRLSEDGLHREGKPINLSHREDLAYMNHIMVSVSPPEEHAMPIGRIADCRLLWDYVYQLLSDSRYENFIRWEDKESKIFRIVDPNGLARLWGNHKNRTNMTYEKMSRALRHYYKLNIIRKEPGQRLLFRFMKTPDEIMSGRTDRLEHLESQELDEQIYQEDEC
Outline: as §1

With CGATGT the binding signal [1] was 1.1 fold enrichment (6-mer frequency, TF over GST control), the binding signal [2] was 1.07 fold enrichment (6-mer frequency, TF over GST control) and the binding signal [3] was 1.08 fold enrichment (6-mer frequency, TF over GST control). For the same sequence, the binding signal [4] was 1.08 fold enrichment (6-mer frequency, TF over GST control), the binding signal [5] was 1.03 fold enrichment (6-mer frequency, TF over GST control) and the binding signal [6] was 1.11 fold enrichment (6-mer frequency, TF over GST control). For the same sequence, the binding signal [7] was 1.15 fold enrichment (6-mer frequency, TF over GST control), the binding signal [8] was 1.08 fold enrichment (6-mer frequency, TF over GST control) and the binding signal [9] was 1.04 fold enrichment (6-mer frequency, TF over GST control). The binding signal [10] was 1.06 fold enrichment (6-mer frequency, TF over GST control), the binding signal [11] was 1.1 fold enrichment (6-mer frequency, TF over GST control) and the binding signal [12] was 1.07 fold enrichment (6-mer frequency, TF over GST control). For the same sequence, the binding signal [13] was 1.04 fold enrichment (6-mer frequency, TF over GST control), the binding signal [14] was 1.1 fold enrichment (6-mer frequency, TF over GST control) and the binding signal [15] was 1.16 fold enrichment (6-mer frequency, TF over GST control). The binding signal [16] was 1.09 fold enrichment (6-mer frequency, TF over GST control), the binding signal [17] was 1.12 fold enrichment (6-mer frequency, TF over GST control) and the binding signal [18] was 1.12 fold enrichment (6-mer frequency, TF over GST control). The binding signal [19] was 1.19 fold enrichment (6-mer frequency, TF over GST control) and the binding signal [20] was 1.03 fold enrichment (6-mer frequency, TF over GST control).
